Inconclusive results are not listed. Active and inactive are the calls of the source. Unless noted, calls come from the whole dose curve; as a rule, active = well fitted curve in the direction sought with a large enough effect in the repeat runs; inconclusive = weak or mixed curves; inactive = no such curve, though single readings can be large; an effect the other way counts as inactive or inconclusive.
Key:
[1] = qHTS assay to identify small molecule antagonists of the sonic hedgehog signaling (Shh) pathway (AID 1259369; calls by dose curve; note: nearly all actives have a fitted effect of over 45% in size)
How it was run: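 Read-out is luminescence from a firefly luciferase gene controlled by the Gli1 response element, in 3T3Gli1-Luc cells pre-incubated 4hr then exposed to compounds and conditioned medium for 24hr.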

[2] = target: Estrogen receptor beta (Homo sapiens) (UniProt Q92731); experiment: qHTS assay to identify small molecule agonists of the estrogen receptor beta (ER-beta) signaling pathway (AID 1259377; active = well fitted activation curve with a large enough effect in the signal ratio in the repeat runs, not every such curve was filed as active; the % refers to the signal ratio)
Estrogen receptor beta (Homo sapiens), sequence (Q92731 whole entry, looked up): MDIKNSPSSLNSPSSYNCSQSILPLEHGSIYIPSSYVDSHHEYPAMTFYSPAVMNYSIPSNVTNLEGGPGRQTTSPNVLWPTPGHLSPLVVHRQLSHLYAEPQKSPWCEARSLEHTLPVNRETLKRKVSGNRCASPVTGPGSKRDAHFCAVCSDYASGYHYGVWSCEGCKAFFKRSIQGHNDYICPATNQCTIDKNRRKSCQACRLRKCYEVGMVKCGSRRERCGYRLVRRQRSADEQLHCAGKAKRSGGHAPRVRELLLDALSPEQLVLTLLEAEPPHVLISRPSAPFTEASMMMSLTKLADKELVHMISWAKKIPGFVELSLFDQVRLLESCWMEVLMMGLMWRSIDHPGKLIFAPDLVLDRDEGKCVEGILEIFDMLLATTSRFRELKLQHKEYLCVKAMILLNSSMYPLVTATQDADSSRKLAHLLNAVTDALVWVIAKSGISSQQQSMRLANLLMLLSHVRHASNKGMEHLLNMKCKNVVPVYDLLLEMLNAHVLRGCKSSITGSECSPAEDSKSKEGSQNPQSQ
How it was run: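 Measured by fluorescence intensity from a B/G FRET beta-lactamase substrate (2 h, room temperature) in ER-beta-UAS-bla HEK293T cells treated with DMSO-dissolved compounds for 16 hr at 37C and 5% CO2.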

[3] = target: Estrogen receptor beta (Homo sapiens) (UniProt Q92731); experiment: qHTS assay to identify small molecule antagonists of the estrogen receptor beta (ER-beta) signaling pathway (AID 1259378; active = well fitted inhibition curve with a large enough effect in the signal ratio in the repeat runs, not every such curve was filed as active; the % refers to the signal ratio)
How it was run: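 ER-beta-UAS-bla HEK293T (GripTite) cells in 2% charcoal-stripped FBS medium were preincubated 6 hr at 37C, dosed with compound, then stimulated with 1 nM E2 (final) for 16 hr; beta-lactamase reporter read by B/G FRET fluorescence after 2 hr substrate loading.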

[4] = qHTS assay to identify small molecule agonists of the androgen receptor (AR) signaling pathway in the presence of an antagonist - cell viability counter screen (AID 1259379);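 note: MDA-kb2 human breast cancer cells carrying an MMTV luciferase reporter; series mostly up to about 92 µM; nearly all actives have a fitted effect of over 25% in size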
How it was run: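 Each compound was tested at 15 concentrations on MDA-kb2 cells in the presence of 3.0uM nilutamide. Viability was measured by CellTiter-Fluor fluorescence after a 16 hr incubation at 37C in a CO2-free atmosphere.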

[5] = qHTS assay to identify small molecule agonists of the estrogen receptor beta (ER-beta) signaling pathway - cell viability counter screen (AID 1259380); note: nearly all actives have a fitted effect of over 30% in size
How it was run: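 Compounds dissolved in DMSO were pin-transferred onto ER-beta-UAS-bla HEK293T cells that had settled 6 hr, and exposure ran 16 hr at 37C. Following the reporter read, CellTiter-Glo luminescence after 30 min at room temperature indicated cytotoxicity.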

[6] = qHTS assay to identify small molecule antagonists of the estrogen receptor beta (ER-beta) signaling pathway - cell viability counter screen (AID 1259382); note: series mostly up to about 92 µM; nearly all actives have a fitted effect of over 55% in size
How it was run: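 CellTiter-Glo ATP luminescence measured after the LiveBLAzer read in the same wells; ER-beta-UAS-bla HEK293T cells, 16 hr compound treatment with 1nM 17-beta-estradiol agonist at 37C, 5% CO2.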

[7] = target: Estrogen receptor (Homo sapiens) (UniProt P03372); experiment: qHTS assay to identify small molecule agonists of the estrogen receptor alpha (ER-alpha) signaling pathway in the presence of an antagonist (AID 1259383; calls by dose curve; note: top concentration of the series differs between compounds; nearly all actives have a fitted effect of over 15% in size)
Estrogen receptor (Homo sapiens), sequence (P03372 whole entry, looked up): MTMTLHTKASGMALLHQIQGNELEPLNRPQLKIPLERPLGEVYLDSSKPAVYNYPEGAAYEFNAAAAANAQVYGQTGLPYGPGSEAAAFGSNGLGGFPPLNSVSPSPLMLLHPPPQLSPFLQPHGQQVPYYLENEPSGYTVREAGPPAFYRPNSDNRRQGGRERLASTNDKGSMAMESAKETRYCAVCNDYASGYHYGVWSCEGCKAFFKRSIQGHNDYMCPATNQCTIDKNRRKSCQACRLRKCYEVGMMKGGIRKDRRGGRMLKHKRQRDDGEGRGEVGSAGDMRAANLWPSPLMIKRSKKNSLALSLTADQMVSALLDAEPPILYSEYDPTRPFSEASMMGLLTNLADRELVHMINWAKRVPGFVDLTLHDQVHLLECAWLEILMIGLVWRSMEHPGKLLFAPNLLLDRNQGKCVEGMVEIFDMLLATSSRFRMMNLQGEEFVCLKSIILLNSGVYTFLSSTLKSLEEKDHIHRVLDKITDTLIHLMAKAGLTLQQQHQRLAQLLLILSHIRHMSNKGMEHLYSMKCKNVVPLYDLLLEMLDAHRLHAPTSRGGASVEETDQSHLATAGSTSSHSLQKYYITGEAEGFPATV
How it was run: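 Luminescent ERE-luciferase reporter, VM7Luc4E2 cells (endogenous ER-alpha); 10.0nM ICI-182,780 final; 15-point compound titration; 22hr at 37C; ONE-Glo, 30min RT.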

[8] = qHTS assay to identify small molecule agonists or antagonists of the thyroid stimulating hormone receptor (TSHR) signaling pathway - wild type cell line counter screen (AID 1259384; calls by dose curve)
How it was run: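 Wild-type HEK293 cells were plated 18 h at 37 C/5% CO2, pin-dosed with compound plus Ro20-1724 medium, held 30 min at room temperature, then given cAMP-d2 and anti-cAMP-cryptate; fluorescence was read after 1 h. Fifteen concentrations, triplicate.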

[9] = target: Thyrotropin receptor (Homo sapiens) (UniProt P16473); experiment: qHTS assay to identify small molecule antagonists of the thyroid stimulating hormone receptor (TSHR) signaling pathway (AID 1259385; calls by dose curve; note: nearly all actives have a fitted effect of over 20% in size)
Thyrotropin receptor (Homo sapiens), sequence (P16473 whole entry, looked up): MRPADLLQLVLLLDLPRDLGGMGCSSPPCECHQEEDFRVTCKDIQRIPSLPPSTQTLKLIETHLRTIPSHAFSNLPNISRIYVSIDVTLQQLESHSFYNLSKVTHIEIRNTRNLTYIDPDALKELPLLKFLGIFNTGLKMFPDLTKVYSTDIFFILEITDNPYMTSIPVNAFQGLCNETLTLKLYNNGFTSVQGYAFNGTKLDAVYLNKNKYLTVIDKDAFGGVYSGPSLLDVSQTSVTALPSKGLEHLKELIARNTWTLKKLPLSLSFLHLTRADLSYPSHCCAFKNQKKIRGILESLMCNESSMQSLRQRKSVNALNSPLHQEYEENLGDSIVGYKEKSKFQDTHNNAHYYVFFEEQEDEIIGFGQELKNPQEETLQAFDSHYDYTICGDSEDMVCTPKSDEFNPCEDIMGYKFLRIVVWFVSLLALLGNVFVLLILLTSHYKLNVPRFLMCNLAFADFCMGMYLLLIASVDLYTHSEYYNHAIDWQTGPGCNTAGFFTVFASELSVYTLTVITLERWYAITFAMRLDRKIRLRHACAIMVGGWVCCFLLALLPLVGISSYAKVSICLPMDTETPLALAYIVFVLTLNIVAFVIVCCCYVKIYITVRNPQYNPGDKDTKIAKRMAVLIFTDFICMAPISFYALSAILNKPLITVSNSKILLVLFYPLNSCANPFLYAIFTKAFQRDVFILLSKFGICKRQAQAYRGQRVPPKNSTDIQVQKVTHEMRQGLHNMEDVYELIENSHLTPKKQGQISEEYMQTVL
How it was run: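 TSHR-HEK293 cells were plated and held 18 h at 37C/5% CO2, then given compound plus Ro20-1724 and stimulated with TSH at 1.5 ng/mL final. After 30 min at room temperature, cAMP was detected with cAMP-d2/anti-cAMP-cryptate (1 h) by fluorescence.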

[10] = qHTS assay to identify small molecule agonists of the estrogen receptor alpha (ER-alpha) signaling pathway in the presence of an antagonist - cell viability counter screen (AID 1259386);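 note: series mostly up to about 92 µM; cells exposed to compounds for 22 h at 37 °C before the viability read; nearly all actives have a fitted effect of over 30% in size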
How it was run: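 Using estrogen-depleted VM7Luc4E2 cells, the 15-concentration compound series was applied together with 10.0nM ICI-182,780 and incubated 22hr at 37C/5% CO2. Cell viability was then scored by CellTiter-Fluor.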

[11] = target: Progesterone receptor (Homo sapiens) (UniProt P06401); experiment: qHTS assay to identify small molecule agonists of the progesterone receptor (PR) signaling pathway (AID 1346784; calls by dose curve; note: nearly all actives have a fitted effect of over 30% in size)
Progesterone receptor (Homo sapiens), sequence (P06401 whole entry, looked up): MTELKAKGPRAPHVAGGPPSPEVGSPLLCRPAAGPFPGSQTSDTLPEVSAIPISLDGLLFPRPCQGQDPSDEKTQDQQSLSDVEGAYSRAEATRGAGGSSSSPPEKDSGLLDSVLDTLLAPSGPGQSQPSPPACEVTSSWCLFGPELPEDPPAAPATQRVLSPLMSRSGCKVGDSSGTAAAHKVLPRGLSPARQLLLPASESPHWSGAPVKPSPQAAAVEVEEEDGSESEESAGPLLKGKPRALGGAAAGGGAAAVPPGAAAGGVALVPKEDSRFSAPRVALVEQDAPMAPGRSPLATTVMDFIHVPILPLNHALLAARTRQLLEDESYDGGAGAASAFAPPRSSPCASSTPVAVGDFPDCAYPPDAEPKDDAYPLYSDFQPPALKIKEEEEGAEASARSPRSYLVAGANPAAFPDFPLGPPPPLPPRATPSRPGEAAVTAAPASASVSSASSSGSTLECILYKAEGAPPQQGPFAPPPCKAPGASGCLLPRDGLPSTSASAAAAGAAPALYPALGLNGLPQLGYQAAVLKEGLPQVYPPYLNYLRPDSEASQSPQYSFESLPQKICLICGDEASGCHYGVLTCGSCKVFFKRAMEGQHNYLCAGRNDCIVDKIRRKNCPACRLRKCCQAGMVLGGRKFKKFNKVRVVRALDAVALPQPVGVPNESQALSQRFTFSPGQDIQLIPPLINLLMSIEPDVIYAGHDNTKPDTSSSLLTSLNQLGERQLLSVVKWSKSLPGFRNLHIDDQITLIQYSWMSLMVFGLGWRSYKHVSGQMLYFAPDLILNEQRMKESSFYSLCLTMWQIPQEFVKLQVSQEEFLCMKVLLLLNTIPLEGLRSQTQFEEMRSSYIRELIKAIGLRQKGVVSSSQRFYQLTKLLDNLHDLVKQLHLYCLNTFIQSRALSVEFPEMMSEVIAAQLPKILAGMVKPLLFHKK
How it was run: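 The screen uses PR-UAS-bla HEK 293T cells in charcoal-stripped serum (2%). Compounds are applied for 16 hr at 37C after a 6 hr pre-incubation, and reporter activity is detected with a FRET beta-lactamase substrate after 2 hr at room temperature.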

[12] = target: Progesterone receptor (Homo sapiens) (UniProt P06401); experiment: qHTS assay to identify small molecule antagonists of the progesterone receptor (PR) signaling pathway (AID 1346795; active = well fitted inhibition curve with a large enough effect in the signal ratio in the repeat runs, not every such curve was filed as active; the % refers to the signal ratio)
How it was run: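 After 6 hr plating at 37C in 2% stripped-serum medium, PR-UAS-bla HEK293T cells got compounds, then 1 nM R5020. Sixteen hours later, LiveBLAzer substrate was applied for 2 hr at room temperature and fluorescence was recorded.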

[13] = qHTS assay to identify small molecule antagonists of the progesterone receptor (PR) signaling pathway - cell viability counter screen (AID 1346798); note: series mostly up to about 92 µM; nearly all actives have a fitted effect of over 50% in size
How it was run: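 Viability was determined by ATP-based luminescence (CellTiter-Glo) in PR-UAS-bla HEK293T cells cultured in 2% charcoal-stripped serum and incubated 16 hr with compounds under R5020 stimulation.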

[14] = qHTS assay to identify small molecule agonists of the progesterone receptor (PR) signaling pathway - cell viability counter screen (AID 1346799; calls by dose curve; note: nearly all actives have a fitted effect of over 45% in size)
How it was run: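 Viability was scored by ATP luminescence (CellTiter-Glo, 30 min, room temperature) in the same wells used for the reporter readout, after 16 hr compound exposure of PR-UAS-bla HEK293T cells.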

[15] = qHTS assay to identify small molecule antagonists of the TGF-beta/Smad signaling pathway - cell viability counter screen (AID 1346824); note: nearly all actives have a fitted effect of over 50% in size
How it was run: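 SBE-bla HEK 293T cells were plated overnight at 37 C, then given compounds in DMSO plus TGF-beta1 (added as 0.25 ng/mL solution) for 5 hr. After the bla read, CellTiter-Glo was added to the same wells and luminescence read after 30 min at room temperature.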

[16] = qHTS assay to identify small molecule agonists of the TGF-beta/Smad signaling pathway (AID 1346859; active = well fitted activation curve with a large enough effect in the signal ratio in the repeat runs, not every such curve was filed as active; the % refers to the signal ratio; note: series mostly up to about 77 µM)
How it was run: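 Dual-wavelength fluorescence (460/530 nm emission) quantified beta-lactamase expression under the Smad binding element in HEK 293T cells following 5 hr compound treatment at 37 C.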

[17] = target: Thyrotropin-releasing hormone receptor (Homo sapiens) (UniProt P34981); experiment: qHTS assay to identify small molecule antagonists of the thyrotropin-releasing hormone receptor (TRHR) signaling pathway (AID 1346877; active = well fitted inhibition curve with a large enough effect in the repeat runs, not every such curve was filed as active; note: series mostly up to about 51 µM)
Thyrotropin-releasing hormone receptor (Homo sapiens), sequence (P34981 whole entry, looked up): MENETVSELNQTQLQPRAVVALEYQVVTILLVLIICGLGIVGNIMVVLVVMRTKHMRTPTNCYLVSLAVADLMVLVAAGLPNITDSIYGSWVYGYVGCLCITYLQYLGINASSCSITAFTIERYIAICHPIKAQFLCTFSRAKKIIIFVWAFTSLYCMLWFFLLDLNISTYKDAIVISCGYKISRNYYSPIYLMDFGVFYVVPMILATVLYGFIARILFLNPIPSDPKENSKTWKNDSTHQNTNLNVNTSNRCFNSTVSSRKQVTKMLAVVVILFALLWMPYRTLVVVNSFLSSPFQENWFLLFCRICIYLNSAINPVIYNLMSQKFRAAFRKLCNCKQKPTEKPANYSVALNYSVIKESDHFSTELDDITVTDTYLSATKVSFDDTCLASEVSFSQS
How it was run: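 Calcium signal in dye-loaded TRHR/HEK293 cells; compounds added 5 min before TRH (1 nM final); fluorescence monitored 3 min at 1 s steps.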

[18] = target: Thyrotropin-releasing hormone receptor (Homo sapiens) (UniProt P34981); experiment: qHTS assay to identify small molecule agonists of the thyrotropin-releasing hormone receptor (TRHR) signaling pathway (AID 1346891; calls by dose curve;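 note: HEK293 cells expressing TRHR with calcium dye readout; series mostly up to about 58 µM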)
How it was run: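 Kinetic fluorescence (3 min, 1 s intervals) reported intracellular calcium after compound transfer onto TRHR-Hek293 cells pre-loaded with dye for 2 h at 37 °C.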

[19] = Human pregnane X receptor (PXR) small molecule agonists, qHTS cell viability counter screen (AID 1346977); note: nearly all actives have a fitted effect of over 50% in size
How it was run: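 HepG2 cells stably carrying the PXR-Luc reporter are cultured with 5% charcoal-stripped FBS and treated with compounds for 24hr. CellTiter-Fluor is added at 23hr and fluorescence is read after 1hr.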

[20] = qHTS assay to identify small molecule agonists of the TGF-beta/Smad signaling pathway - cell viability counter screen (AID 1346829); note: top concentration of the series differs between compounds; nearly all actives have a fitted effect of over 45% in size
How it was run: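 In parallel with the Smad reporter read, viability of HEK 293T cells stably carrying SBE-bla is quantified by ATP luminescence following 5 hr compound treatment.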

Measured: Potency

CCN(CC)CCNC(=O)c1cc(S(C)(=O)=O)ccc1OC
inactive: [1] | [2] | [3] | [4] | [5] | [6] | [7] | [8] | [9] | [10] | [11] | [12] | [13] | [14] | [15] | [16] | [17] | [18] | [19]

C=CCCCCCCCCC=O
inactive: [1] | [2] | [3] | [4] | [6] | [7] | [8] | [9] | [10] | [11] | [12] | [15] | [20] | [16] | [19]

O=C(O)CCCl
inactive: [1] | [2] | [3] | [4] | [5] | [6] | [7] | [8] | [9] | [10] | [11] | [12] | [13] | [14] | [15] | [20] | [16] | [18] | [19]

OCCCC1CCCCC1
inactive: [1] | [2] | [4] | [5] | [6] | [7] | [8] | [9] | [10] | [11] | [12] | [13] | [15] | [20] | [16] | [17] | [18] | [19]

OC1CCCCC1c1ccccc1 (stereo unspecified)
inactive: [1] | [2] | [4] | [5] | [6] | [7] | [8] | [9] | [10] | [11] | [12] | [13] | [15] | [20] | [16] | [17] | [18] | [19]

CCc1cccc2c(CCO)c[nH]c12
inactive: [1] | [2] | [3] | [4] | [6] | [8] | [9] | [10] | [11] | [12] | [13] | [15] | [20] | [16] | [17] | [18] | [19]

COc1c(N2C[C@@H]3CCCN[C@@H]3C2)c(F)cc2c(=O)c(C(=O)O)cn(C3CC3)c12
inactive: [1] | [2] | [4] | [5] | [6] | [7] | [9] | [10] | [11] | [12] | [14] | [20] | [16] | [19]

N=c1nc(N2CCCCC2)cc(N)n1O
inactive: [1] | [2] | [4] | [6] | [7] | [8] | [9] | [10] | [11] | [12] | [13] | [14] | [20] | [17] | [18] | [19]
